# Laboratory results published in ChEMBL document CHEMBL5308504, “Tm Shift (DSF) assay results for EUbOPEN Chemogenomics Library” (2023).
# Tests used:
# [1] = target: Bromodomain-containing protein 4 (Homo sapiens) (UniProt O60885); details: Compound concentration 20.0 uM, Protein concentration 2.0 uM, Result type QC Liability
# [2] = target: T1, Transcription intermediary factor 1-alpha (Homo sapiens) (UniProt O15164); details: Compound concentration 20.0 uM, Protein concentration 2.0 uM, Result type QC Liability
# T1 sequence (whole entry): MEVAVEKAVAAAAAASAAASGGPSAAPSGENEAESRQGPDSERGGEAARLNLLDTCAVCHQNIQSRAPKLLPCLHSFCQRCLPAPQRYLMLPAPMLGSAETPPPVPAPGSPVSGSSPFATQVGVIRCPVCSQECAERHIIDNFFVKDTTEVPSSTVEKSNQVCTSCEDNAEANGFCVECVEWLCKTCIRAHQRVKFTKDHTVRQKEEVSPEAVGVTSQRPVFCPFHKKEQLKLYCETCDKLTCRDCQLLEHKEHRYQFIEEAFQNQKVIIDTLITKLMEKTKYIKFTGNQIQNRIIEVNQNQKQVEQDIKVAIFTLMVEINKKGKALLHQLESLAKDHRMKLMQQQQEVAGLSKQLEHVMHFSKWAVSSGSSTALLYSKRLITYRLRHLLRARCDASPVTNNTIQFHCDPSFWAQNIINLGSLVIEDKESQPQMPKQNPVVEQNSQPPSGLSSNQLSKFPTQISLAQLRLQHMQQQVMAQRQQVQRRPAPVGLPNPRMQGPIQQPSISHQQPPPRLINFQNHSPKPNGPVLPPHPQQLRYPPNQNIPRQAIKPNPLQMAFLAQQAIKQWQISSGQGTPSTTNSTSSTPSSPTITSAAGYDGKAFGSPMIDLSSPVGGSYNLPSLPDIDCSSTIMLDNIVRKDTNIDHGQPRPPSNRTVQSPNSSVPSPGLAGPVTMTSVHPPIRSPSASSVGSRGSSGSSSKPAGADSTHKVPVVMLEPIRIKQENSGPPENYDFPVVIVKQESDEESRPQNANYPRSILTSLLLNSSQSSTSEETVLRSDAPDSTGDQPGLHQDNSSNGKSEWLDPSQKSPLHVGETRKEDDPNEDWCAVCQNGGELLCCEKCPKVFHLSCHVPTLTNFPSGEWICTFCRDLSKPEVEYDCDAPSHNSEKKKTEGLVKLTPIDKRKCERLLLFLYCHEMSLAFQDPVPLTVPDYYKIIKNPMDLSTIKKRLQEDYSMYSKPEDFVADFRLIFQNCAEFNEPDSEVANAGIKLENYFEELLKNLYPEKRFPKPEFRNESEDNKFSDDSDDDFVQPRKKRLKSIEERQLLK
Compound,ΔTm [1] [°C],ΔTm [2] [°C]
COc1cc(C(=O)NCCOCCOCCOCC(=O)N[C@H](C(=O)N2C[C@@H](O)C[C@H]2C(=O)NCc2ccc(-c3scnc3C)cc2)C(C)(C)C)ccc1Nc1ncc(C(F)(F)F)c(Oc2cccc3c2C(=O)CC3)n1,0.11,2.2
CCOC(=O)C1Cc2ccccc2CN1C(=O)c1ccc(SC)s1 (centres undefined),-2.7,-3.41
O=C(CCCCCCc1ccccc1)c1ncc(-c2ccccn2)o1,-1.06,-0.23
Nc1nccc(-c2c(-c3ccc(F)cc3)ncn2C2CCCCC2)n1,0.24,-0.83
Cc1cc([N+](=O)[O-])c(NS(=O)(=O)c2cccc(C(=O)O)c2)cc1-c1cccnc1,-0.44,-2.82
O=C(Nc1cccc(C(F)(F)F)c1)c1cccc(-n2cc(-c3ccco3)nn2)c1,-12.8,-0.66
COc1cc2nc(C)nc(N[C@H](C)c3cc(N)cc(C(F)(F)F)c3)c2cc1O[C@H]1CCOC1,0,0.8
CNc1ncc2cc(-c3ccc(-c4cccc(C)n4)cc3Cl)c(=O)n(C[C@H]3OC[C@H](N)CO3)c2n1,-1.96,-2.28
COc1cc(C(=O)NC2CCN(C)CC2)ccc1Nc1ncc2c(n1)N(C1CCCC1)CC(F)(F)C(=O)N2C,7.37,-2.21
Cc1cc(Cn2c(N3CC4(CNC4)C3)nc3c(N4CCN(C)CC4)cc(Cl)cc32)cc(C)c1F,-1.49,-0.77
CC(C)N(CCCCOCC(=O)O)c1cnc(-c2ccccc2)c(-c2ccccc2)n1,-1.87,-0.66
Cc1ncsc1-c1ccc(CNC(=O)[C@@H]2C[C@@H](O)CN2C(=O)[C@@H](NC(=O)C2(F)CC2)C(C)(C)C)c(OCCOc2ccc(CN3CCN(c4cc(-c5ccccc5O)nnc4N)CC3)cc2)c1,13.5,0
FC(F)(F)c1ccc(CNc2ccc(Cc3c[nH]c4ncc(Cl)cc34)cn2)cn1,2,1.98
COc1ccc(S(=O)(=O)N2CCOCC2)cc1Nc1ccc2c(n1)N(C1CCN(C)CC1)[C@H](C)C(=O)N2C,-8.74,-1.33
CN[C@@H](C)C(=O)N[C@H](C(=O)N1CCC[C@H]1C(=O)Nc1sc(-c2ncco2)nc1-c1ccccc1)C1CCCCC1,-2.68,-2.9
O=S(=O)(Nc1ccc(C(O)(C(F)(F)F)C(F)(F)F)cc1)c1cccs1,-2.9,-0.69

Compound,ΔTm [1] [°C],ΔTm [2] [°C]
Cc1n[nH]c2ncc(C(=O)N3CCC[C@H]3c3ccc(Cl)cc3)cc12,0,-1.73
CC(C)Nc1ncnc2cc(OCc3cccc([S@@](C)(=N)=O)c3)c(Br)cc12,0.34,0.14
CCc1nc(C2CCC2)n2nc(-c3ccccc3)[nH]c(=O)c12,0.07,0.37
Cc1ccc(NS(=O)(=O)c2ccc3c(c2)C2C=CCC2C(c2ccc(C(=O)O)cc2)N3)cc1C (centres undefined),-2.09,-2.63
Cc1c(CN2CCC3(CC2)CN(c2ncnc4sc(CC(F)(F)F)cc24)C3)ccc2c1cc(C#N)n2CC(N)=O,1.17,0.7
CS(=O)(=O)CCNCc1ccc(-c2ccc3ncnc(Nc4ccc(OCc5cccc(F)c5)c(Cl)c4)c3c2)o1,-2.54,-3.02
CCS(=O)(=O)c1ccc(OC)c(Nc2ncc(-c3cccc(F)c3)o2)c1,-2.4,-1.42
CCN(C(=O)CO)[C@H]1CN(/C(=N\C#N)Nc2cccc(OC(F)F)c2)N=C1c1ccc(Cl)c(Cl)c1,3.5,0.3
O=C(O)c1cccc(C2=C(c3cc(Cl)ccc3OCc3ccc(F)cc3F)CCC2)n1,-0.65,-2.91
Nc1ncnc2c1c(I)cn2[C@@H]1O[C@H](CO)[C@@H](O)[C@H]1O,-1.9,-4
CCC(C(=O)Nc1ccc(-c2cc3ccccc3s2)c(C(N)=O)c1)c1nccs1 (centres undefined),-0.87,0.44
CC(C)(C)c1cc(NC(=O)c2csc(Nc3ccc(Cl)cc3)n2)no1,-0.97,0.11
COc1cc(C)c(S(=O)(=O)N(C)CCOCC(=O)N(C)[C@H]2CCC[C@@H](N3CCN(C)CC3)C2)c(C)c1,-1.54,0.17
CN[C@@H](C)C(=O)N[C@H](C(=O)N1CCC[C@H]1c1nc(C(=O)c2ccc(F)cc2)cs1)C1CCCCC1,-3.21,-1.98
Cc1cc(OC2CCS(=O)(=O)CC2)cc(C)c1-c1cccc(COc2ccc(CCC(=O)O)c(F)c2)c1,-5.08,-3.73
CN(C)C(=O)Cn1cc(-c2nc([C@@](C)(c3ccc(-c4cnc(N)nc4)cc3)C3CC3)no2)cn1,-1.9,0.31
